Compound activity deposited in PubChem BioAssay by National Center for Advancing Translational Sciences (NCATS).
Sampled rows, rich in hits. Any-hit rate of the full collection: about 19%.
TDP1 block – TDP1 (human) enzyme inhibition; Q9NUW8; recombinant TDP1, AlphaScreen DNA substrate cleavage; Potency, µM (doses to about 130 µM), for inactives: at the highest dose activity change, negative = inhibition, most hits filed as inhibitors; 0.28% of 350,000 active; note: potency is the fitted concentration of half-maximal effect; nearly all actives have a fitted effect of over 40% in size
Target sequence (Q9NUW8 whole entry, looked up): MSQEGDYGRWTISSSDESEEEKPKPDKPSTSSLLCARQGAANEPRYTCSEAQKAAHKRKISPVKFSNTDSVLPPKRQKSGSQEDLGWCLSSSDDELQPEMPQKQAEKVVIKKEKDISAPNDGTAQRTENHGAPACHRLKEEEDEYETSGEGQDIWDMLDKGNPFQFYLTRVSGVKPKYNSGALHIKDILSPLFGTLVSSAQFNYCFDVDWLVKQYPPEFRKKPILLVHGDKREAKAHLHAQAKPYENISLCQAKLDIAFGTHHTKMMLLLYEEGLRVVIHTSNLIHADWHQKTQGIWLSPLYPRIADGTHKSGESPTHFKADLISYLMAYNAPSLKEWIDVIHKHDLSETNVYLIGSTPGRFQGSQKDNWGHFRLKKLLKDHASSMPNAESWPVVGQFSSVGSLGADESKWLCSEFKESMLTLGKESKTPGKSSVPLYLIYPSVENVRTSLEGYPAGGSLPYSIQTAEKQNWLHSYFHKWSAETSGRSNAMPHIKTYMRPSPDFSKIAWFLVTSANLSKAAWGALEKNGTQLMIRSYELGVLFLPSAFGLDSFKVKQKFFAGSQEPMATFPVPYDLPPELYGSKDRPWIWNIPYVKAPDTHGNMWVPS
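Recombinant human Tdp1 (E. coli-expressed, 1 nM final) preincubated with compounds 15 min at room temperature, then 5'-biotin/3'-phosphotyrosine-FITC DNA substrate (15 nM final) added for 5 min. AlphaScreen beads (10 ug/ml final) added 10 min; cleavage lowers signal.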
TDP1 cell CPT – DT40-hTDP1 cell growth loss with CPT. 12% of 420,000 active. chicken DT40 Tdp1-/-;hTDP1 cells + 20 nM CPT, ATP luminescence, 48 h. Potency, µM (top dose mostly 46.2 µM), for the others: at the top dose activity change, negative = growth inhibition, hits mostly inhibitors; note: potency is the fitted concentration of half-maximal effect; nearly all actives have a fitted effect of over 55% in size
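Cell growth measured by CellTiter-Glo luminescence after a minimum 48 h, 37 C compound exposure with 20 nM CPT in Tdp1-knockout DT40 cells stably expressing hTDP1, seeded 400/well; qHTS titration format.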
Giardia killer – kills Giardia lamblia. Giardia lamblia trophozoite viability. activity change, % at 7.66 µM, hits read low. 0.15% of 340,000 active. AID 540267; in the data active = activity change below about -80%; inconclusive = between about -30% and that limit;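 note: parasites exposed to compound for two days anaerobically before the ATP read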
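Luminescent ATP signal served as the viability read-out, measured 15-30 min after adding ATP detection reagent to trophozoites that had been incubated with compounds for 48 hrs at 37 deg C anaerobically at 100 cells/well.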
DT40 TDP1 no CPT – qHTS for Inhibitors of human tyrosyl-DNA phosphodiesterase 1 (TDP1): qHTS in cells in absence of CPT | 15% of 420,000 active | Potency, µM (highest dose often 46.2 µM), for inactives: at the highest dose activity change, negative = growth inhibition, actives largely listed as inhibitors | DT40 Tdp1-/- hTDP1 cells, no CPT, ATP luminescence, 48 h | AID 686978, 2013; note: potency is the fitted concentration of half-maximal effect; nearly all actives have a fitted effect of over 55% in size
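Growth kinetics read by CellTiter-Glo luminescence after ≥48 hr at 37 °C. Cells: DT40 Tdp1-/- stably carrying human TDP1, 400 per well, compound exposure in the absence of CPT (DMSO vehicle).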
ELG1 repair inh – ELG1-dependent DNA repair inhibition | HEK293T ELG1-luciferase reporter, luminescence, 16 h; DNA damage induced by 5-fluorouridine | Potency, µM (series often up to 46.1 µM), for inactives: at the top dose activity change, negative = inhibition, hits mostly inhibitors | 2.3% of 330,000 active; note: potency is the fitted concentration of half-maximal effect; nearly all actives have a fitted effect of over 55% in size
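Luminescence from the luciferase reporter, measured 30 min after ONE-Glo reagent at room temperature, was the read-out. Beforehand, 2,000 cells per well were exposed for 16 hr at 37 °C to 5-fluorouridine together with compound or vehicle.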
IL-1B inflam inh – inflammasome signaling inhibition, IL-1 beta readout | THP-1 LPS/ATP IL-1B secretion, AlphaLISA, 16 h; hits give low values | activity change, % at 57.5 µM | 4.7% of 360,000 active | AID 743279; in the data active = activity change below about -50%; inconclusive = mostly about -30% to -49%
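THP-1 cells pretreated 1 hr with compounds (up to 57.5 uM final), then stimulated with LPS (250 ng/mL final) plus ATP (1.25 mM final); secreted IL-1B measured by AlphaLISA after 16 hr, decreased signal indicating inhibition.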
Starred values were filed as active, the others as inactive; u = inconclusive; x = no result given; [ ] = remark or other dose. Unless noted, calls come from the whole dose curve; as a rule, active = well fitted curve in the direction sought with a large enough effect; inconclusive = small, poorly fitted or top-dose-only effect, or another doubt; inactive = no such curve, though single readings can be large; an effect the other way counts as inactive or inconclusive. % is set by controls: 0 for no effect and ±100 for the full control effect.

SMILES	TDP1 block	TDP1 cell CPT	Giardia killer	DT40 TDP1 no CPT	ELG1 repair inh	IL-1B inflam inh
Cc1ccc(NC2CCCN(C(=O)c3ccoc3C)C2)cc1C (centres undefined)	6%	-3%	-4	u	0%	-1
CCc1ccc(NC(=O)CN2C(=O)C3CCCN3c3ccc(S(=O)(=O)N(CC)CC)cc32)cc1 (centres undefined)	3%	u	x	u	x	x
CCC(C(=O)OCc1csc(CC(=O)Nc2ccccc2C)n1)c1ccccc1 (centres undefined)	-6%	u	-10	u	-19%	0
O=C(COC(=O)c1n[nH]c2ccccc12)Nc1ccc(S(=O)(=O)N2CCCC2)cc1	8%	23µM*	8	21µM*	u	-4
CCOC(=O)c1ccc(Nc2ncnc3nc[nH]c23)cc1	5%	u	-10	u	u	-2
COc1ccc(OC)c(NC(=O)CSc2c3c(nc4cc(Cl)ccc24)CCCC3)c1	4%	u	x	23µM*	x	x
O=C(COc1ccc2ccccc2c1)Nc1ccccc1C(=O)O	6%	u	-16	u	u	17
O=C1C(Cl)=C(NC(=O)c2ccccc2)C(=O)C(Cl)=C1NC(=O)c1ccccc1	x	1.3µM*	7	2.6µM*	-4%	-99*
COc1ccccc1CCNC(=O)C1CCN(c2nnc(C)c3c(C)n(-c4ccc(C)cc4)nc23)CC1	-17%	4.6µM*	u	2.9µM*	u	-10
O=C(Nc1cccc([N+](=O)[O-])c1)Nc1ccc2c(c1)CCC2	2%	21µM*	4	u	u	u
CCN(Cc1ccccc1)S(=O)(=O)c1cc(C(=O)Nc2cc(Cl)cc(Cl)c2)ccc1F	5%	6.5µM*	x	6.5µM*	x	x
c1csc(CNc2ccn3nc(-c4ccc(OCCN5CCOCC5)cc4)cc3n2)c1	x	21µM*	x	16µM*	x	-14
COc1ccc(NC(=O)CSc2nnc(-c3ccccc3C)n2N)cc1	4%	16µM*	-5	21µM*	7%	-1
Cc1cc(C)c2cc(CN(CC3CCCO3)C(=S)NCc3ccco3)c(=O)[nH]c2c1 (centres undefined)	1%	u	30	u	u	u
Cc1ccc(S(=O)(=O)N2CCC(C(=O)N3CCN(c4ccccn4)CC3)CC2)cc1	3%	-24%	2	-15%	-18%	-15
Cn1c(C(C)(O)C(O)c2ccccc2)nc2ccccc21 (centres undefined)	2%	x	x	x	-1%	x
CCn1c2ccccc2c2cc(NC(=O)COC(=O)c3cc(S(N)(=O)=O)c(Cl)cc3Cl)ccc21	4%	-11%	-15	u	6%	80
COc1ccccc1N1CCN(S(=O)(=O)CCNC(=O)C(c2ccccc2)c2ccccc2)CC1	5%	u	x	u	x	x
Cc1cccc(OCCNc2cc(N3CCOCC3)ccc2[N+](=O)[O-])c1	2%	u	8	u	5%	-17
CCc1ccccc1Oc1nc(NC(C)C)nc2ccsc12	x	u	x	u	x	41
O=c1c2ccccc2sn1-c1cccc(Cl)c1	x	1.8µM*	x	2.3µM*	x	-102*
Cc1ccc(S(=O)(=O)N2CCCN(c3nc(-c4cccs4)nc4ccccc34)CC2)cc1	x	13µM*	1	u	x	x
Cc1ccc(O)c(C2=NOC(O)(C(F)(F)F)C2)c1 (centres undefined)	5%	-6%	-7	-10%	-3%	11
O=C(Nc1ccccc1Cl)C1CCN(S(=O)(=O)c2cccc3nonc23)CC1	9%	6%	10	0%	0%	-18
O=C(CSc1nc(-c2ccc(F)cc2)cs1)NCC1CCCO1 (centres undefined)	0%	-27%	-25	21µM*	-15%	-13
Cc1nc2cnc(Oc3cccc(Cl)c3)nc2n(C[C@H]2CCCO2)c1=O	x	-10%	x	u	x	x
COc1ccc(C)cc1NC(=O)CCc1c(C)nn(-c2ccc(N3CCCCC3)nn2)c1C	12%	u	18	26µM*	u	u
